Compound activity as filed in PubChem.
Sampled rows, rich in hits. Any-hit rate of the full collection: about 1.2%.
GASC-1 inh: inhibitors of human GASC-1 (JMJD2C) demethylase; GST-JMJD2C(1-420) H3K9me3 demethylation, DELFIA europium; inhibition, % at 2.35 µM; hit rate 0.069% among 330,000; AID 2099;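 active = more than half of a compound's replicate wells show inhibition beyond 50%, single wells judged on their own value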;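 also: signal counts dimethyl H3K9 product captured on neutravidin plate; 0% = median of DMSO wells and 100% = 0.3 times that DMSO median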
VLA-4 inh: inhibition in a human VLA-4 binding assay; VLA-4 expressing cells, ligand binding flow cytometry; hit rate 0.2% among 330,000; inhibition, % (about 7 µM as worked out from the volumes in the protocol); in the data active = inhibition above about 50%
Target sequence (P13612 whole entry, looked up): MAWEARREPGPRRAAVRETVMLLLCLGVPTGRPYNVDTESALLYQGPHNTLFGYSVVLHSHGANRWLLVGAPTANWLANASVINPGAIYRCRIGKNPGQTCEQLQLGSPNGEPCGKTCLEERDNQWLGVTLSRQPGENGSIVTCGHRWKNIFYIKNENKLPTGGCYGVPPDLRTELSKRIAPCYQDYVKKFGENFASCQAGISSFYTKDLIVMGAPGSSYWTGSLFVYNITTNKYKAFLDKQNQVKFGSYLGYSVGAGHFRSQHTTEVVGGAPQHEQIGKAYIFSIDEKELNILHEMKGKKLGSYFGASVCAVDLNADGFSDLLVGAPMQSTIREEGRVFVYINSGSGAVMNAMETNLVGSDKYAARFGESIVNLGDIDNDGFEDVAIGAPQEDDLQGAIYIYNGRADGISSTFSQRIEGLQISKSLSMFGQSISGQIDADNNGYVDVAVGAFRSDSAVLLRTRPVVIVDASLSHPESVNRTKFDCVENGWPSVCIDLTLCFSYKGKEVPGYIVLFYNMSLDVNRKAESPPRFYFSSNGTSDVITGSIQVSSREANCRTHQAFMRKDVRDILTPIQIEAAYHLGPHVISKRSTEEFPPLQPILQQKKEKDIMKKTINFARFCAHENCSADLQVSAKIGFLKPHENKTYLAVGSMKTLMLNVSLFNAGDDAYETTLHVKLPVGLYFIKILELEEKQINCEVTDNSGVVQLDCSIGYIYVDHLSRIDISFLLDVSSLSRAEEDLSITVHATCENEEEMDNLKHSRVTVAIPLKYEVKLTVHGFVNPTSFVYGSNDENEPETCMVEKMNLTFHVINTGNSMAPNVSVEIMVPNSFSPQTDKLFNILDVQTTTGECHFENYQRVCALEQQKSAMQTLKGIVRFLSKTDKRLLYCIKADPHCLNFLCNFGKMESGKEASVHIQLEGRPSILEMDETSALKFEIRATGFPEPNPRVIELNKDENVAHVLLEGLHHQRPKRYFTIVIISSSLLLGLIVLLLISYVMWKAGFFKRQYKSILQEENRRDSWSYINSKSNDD
GPR7 antagonist: antagonists of human GPR7 (neuropeptides B/W receptor 1); inhibition, % at 4.4 µM; GPR7-expressing cells, fluorescence antagonist assay; P48145; hit rate 1.1% among 290,000; AID 1861; in the data active = inhibition above about 16%, passing the limit was not always enough;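 also: cells stimulated with the agonist NPW; 0% = agonist with vehicle and 100% = vehicle without agonist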
pCIP destab: p/CIP protein destabilization; F442A p/CIP-EGFP cells, EGFP fluorescence, 16 h; decrease of EGFP signal, % at 10 µM; hit rate 0.01% among 290,000;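 active = EGFP signal decrease of at least 30% at 10 µM or well 3 SD below plate mean, unless failing retest; inactive = the rest, including hits failing retest or dose response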
GPR7 antag cf: human GPR7 antagonism, confirmation assay; GPR7-expressing cells, calcium fluorescence antagonist mode; shares compounds with GPR7 antagonist; AID 1952; inhibition, % at 4.4 µM; hit rate 52% among 2,400; in the data active = inhibition above about 24%;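 also: stimulated with the GPR7 agonist NPW; 0% = agonist plus vehicle and 100% = vehicle alone without agonist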
MCHR1 antag: MCHR1 (human) antagonism in GPR7 counter-screen; shares compounds with GPR7 antagonist; MCHR1-expressing cells, fluorescence antagonist assay; inhibition, % at 4.4 µM; hit rate 62% among 2,400; in the data active = inhibition above about 22%;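 also: 0% = vehicle with agonist and 100% = vehicle without agonist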
Numbers without * were called inactive; . = no result given.

SMILES	GASC-1 inh	VLA-4 inh	GPR7 antagonist	pCIP destab	MCHR1 antag	others
Cc1ccc(N2C(=N)/C(=C3/Nc4ccccc4S3)C(c3ccccc3)C2=O)cc1 (stereo not drawn)	-2	-102	2	-3	.
Cc1nnc(SC(C)C)n(N)c1=O	-5	1	-1	4	.
O=C(NCc1ccccc1Cl)C1CCN(C(=O)c2ccco2)CC1	58*	-9	3	-8	.
COc1ccc(C)cc1N(C(=O)c1ccco1)C(C(=O)NC1CCCC1)c1cc(OC)c(OC)c(OC)c1 (stereo not drawn)	16	-5	43*	12	24*	GPR7 antag cf=38*
COc1ccccc1NC(=O)Cn1nnc(-c2ccccc2NS(=O)(=O)c2ccccc2)n1	4	3	-3	-6	.
COc1ccc(-c2n[nH]c(C(F)(F)F)c2-c2cc3ccccc3o2)c(O)c1	.	12	29*	-11	71*	GPR7 antag cf=32*
COc1cccc(C2c3[nH]c4ccccc4c3CCN2C(=O)c2ccccc2F)c1OC (stereo not drawn)	9	-3	37*	5	35*	GPR7 antag cf=27*
CCOC(=O)/C(=C\C=C1/Sc2ccccc2N1CC)C(C)=O	5	30	28*	-162	36*	GPR7 antag cf=19
COc1ccc(CCNC(=O)c2cccc(S(=O)(=O)N3CCc4ccccc4C3)c2)cc1	-3	4	.	.	.
O=C(/C=C/c1ccc([N+](=O)[O-])s1)N1CCN(c2ccccc2)CC1	-3	-1	26*	9	5	GPR7 antag cf=6
COC(=O)c1ccc(-c2nc3cc(N)ccc3o2)cc1	0	-6	61*	1	18	GPR7 antag cf=-12
CCCCCCCCCCn1ccc(=N)cc1	-5	-4	23*	-8	.
O=S(=O)(c1ccc2c(c1)C(=NO)c1cc(S(=O)(=O)N3CCCCC3)ccc1-2)N1CCCCC1	1	45	-3	60*	.
COc1ccc(-c2c(C)oc3cc(O)cc(O)c3c2=O)cc1OC	18	41	27*	-9	15	GPR7 antag cf=2
COc1ccc(C2NCCc3c2[nH]c2ccccc32)cc1COc1ccc(F)cc1 (stereo not drawn)	13	16	46*	-6	.
COc1cc(OC)cc(OC(=O)C2CCN(C(=O)c3ccc(Cl)cc3)CC2)c1	1	-33	.	.	.
Cc1ccc(C(=O)N/N=C/c2ccoc2)cc1C	-1	6	26*	5	6	GPR7 antag cf=4
CC(CCN1C(Nc2ccccc2)=NC[C@@H]1Cc1ccccc1)c1ccccc1 (stereo partly drawn)	-25	44	38*	-3	25*	GPR7 antag cf=51*
COc1ccc(OCC(O)Cn2c(=N)n(Cc3ccccc3)c3ccccc32)cc1 (stereo not drawn)	-11	-1	38*	-8	57*	GPR7 antag cf=31*
COc1ccccc1NS(=O)(=O)c1ccc(C(=O)NCC(c2cccs2)N2CCOCC2)cc1 (stereo not drawn)	3	-8	.	.	.
CC(C)c1ccc(C(=O)Nc2nnc(S(=O)(=O)N3CCCCC3)s2)cc1	-2	-1	67*	-13	27*	GPR7 antag cf=-8
Cc1ccc(NC(=O)C2CCN(S(=O)(=O)c3ccc4c(c3)NC(=O)C(C)S4)CC2)cc1Cl (stereo not drawn)	-9	-4	38*	-39	75*	GPR7 antag cf=69*
Cc1ccc(OCc2nc(C#N)c(N3CCN(Cc4ccccc4)CC3)o2)cc1	11	6	43*	0	51*	GPR7 antag cf=44*
O=C(Nc1ccc(S(=O)(=O)N2CCCC2)cc1)c1ccc(CN2CCOCC2)cc1	7	9	16	-7	.
Cc1ccc(CNC(=O)C2CCC(=O)N(Cc3ccccc3F)C2)s1 (stereo not drawn)	14	-4	-2	-1	.
SMILES	GASC-1 inh	VLA-4 inh	GPR7 antagonist	pCIP destab	MCHR1 antag	others
Cc1cc(Cl)ccc1NNC(=O)c1cccs1	5	-2	23*	-7	3	GPR7 antag cf=1
O=C1/C(=C\c2ccc(O)c(O)c2)N=C2CCCCCN12	17	-12	-7	1	.
N#Cc1cccc(S(=O)(=O)NCC(=O)NCc2ccc3c(c2)OCO3)c1	-1	12	.	.	.
CCC(=O)c1cn(CC(=O)Nc2ccccc2Cl)c2ccccc12	-2	10	26*	3	16	GPR7 antag cf=12
Cc1nc2ccccn2c1/C(O)=C1\C(=O)C(=O)N(CCCN(C)C)C1c1ccc(F)cc1 (stereo not drawn)	.	38	4	.	.
CCn1c(NC(=O)c2ccc(F)cc2)c2ccccc2nc1=O	2	7	-9	0	.
CN(C)CCCN(C(=O)c1ccc(S(=O)(=O)N2CCc3ccccc32)cc1)c1nc2ccc(F)cc2s1	-8	7	8	-21	.
Cc1cc(Cl)ccc1OC(C)C(=O)Nc1ccc(S(=O)(=O)N2CCOCC2)cc1 (stereo not drawn)	-10	-1	35*	-20	26*	GPR7 antag cf=24
COc1ccc(CCNC(=O)COC(=O)c2ccc(Br)o2)cc1OC	1	12	29*	-6	16	GPR7 antag cf=-14
CC(C)NCc1cc(Br)ccc1OCc1ccccc1	12	-1	6	-9	.
Cc1ccnc2nc(C(=O)OC(C)C(=O)NCc3ccccc3)nn12 (stereo not drawn)	8	4	.	.	.
O=C(Nc1cccc(C(=O)O)c1)/C(=C\c1ccc2c(c1)OCO2)NC(=O)c1ccc(Br)cc1	-24	3	-9	12	.
Cc1cccc(NC(=S)NC(=O)CCc2ccccc2)c1C	-2	-3	-5	2	.
O=C(NCc1ccccc1)c1cc(=O)c2ccccc2o1	11	25	22*	-4	10	GPR7 antag cf=-1
Cc1nnc(SCC(=O)NC2CCS(=O)(=O)C2)n1-c1ccccc1 (stereo not drawn)	3	-11	25*	-3	12	GPR7 antag cf=-10
CC(C1CC2CCC1C2)n1c(-c2ccco2)n[nH]c1=S (stereo not drawn)	-1	-5	11	-7	.
COc1ccc(Nc2ccc(Nc3ccc(OC)cc3)nn2)cc1	2	3	92*	-8	89*	GPR7 antag cf=85*
Cc1cc(C)c2nc(SCC(=O)NCCC3=CCCCC3)cc(C)c2c1	-22	7	-17	5	.
COc1cccc(NC(=O)CN2CCN(S(=O)(=O)c3ccc(C(C)C)cc3)CC2)c1	-5	13	35*	9	29*	GPR7 antag cf=38*
O=C(c1ccc(N2CCN(C(=O)c3ccccc3Br)CC2)cc1)c1cccc(F)c1	10	-11	28*	-14	69*	GPR7 antag cf=4
CN1CCN(c2ccc(C(F)(F)F)cc2NC(=O)Nc2ccccc2)CC1	-4	2	62*	-3	49*	GPR7 antag cf=43*
Cn1c(=O)n(CCO)c(=O)c2c1nc(Br)n2Cc1ccccc1	0	-5	-9	-6	.
O=C(c1ccco1)N1CCC(c2nc(-c3ccccc3Cl)no2)CC1	5	2	28*	3	1	GPR7 antag cf=0
O=C(CN1CCN(CC(=O)Nc2ccccc2Cl)CC1)Nc1ccc(F)c(F)c1	-13	8	48*	-7	61*	GPR7 antag cf=42*
CC1CCC(NC(=O)c2cccc(S(=O)(=O)N3CCN(c4ccccc4)CC3)c2)CC1 (stereo not drawn)	-6	20	.	.	.
COCCNC(=O)CSc1ccccc1C(=O)NC1CCCc2ccccc21 (stereo not drawn)	-7	15	-8	0	.
CSc1ccc(Cn2nnc(C(=O)NCc3ccccc3)c2N)cc1	12	-13	37*	4	52*	GPR7 antag cf=57*
Cc1cccc(C(C(=O)NC2CCCC2)N(C(=O)c2csnn2)C2CCCC2)c1 (stereo not drawn)	-17	-5	15	-1	.
